Only some compounds are listed: those with a hit (about 19% of all), similar ones and a draw of the others.
Shiga toxin inh: inhibitors of Shiga toxin in Vero cells | Vero cells, Shiga toxin protein synthesis inhibition reporter | inhibition, % at 38.7 µM | 290,000 tested, 9.2% active | AID 2315; in the data active = inhibition mostly above about 28%, no sharp cut-off; inactive = mostly below about 43%; also: 0% is about no effect
Marburg entry inh: blocks Marburg virus binding to or entry into cells; Potency, µM (titrated, usually from 37.8 µM), inactives show top-dose activity change, negative = inhibition, most hits filed as inhibitors; Marburg virus pseudotyped entry inhibition, cell reporter; 300,000 tested, 1.8% active; calls by dose curve; tested in HEK293 cells; also: potency is read from the fitted curve at half-maximal effect; % is scaled to controls: 0 for no effect and ±100 for the full control effect
CHX counter: counter-screen hit for Shiga toxin inhibitors, cycloheximide; 300,000 tested, 12% active; cell reporter, cycloheximide protein synthesis inhibition counterscreen; max response, %; in the data active = max response mostly above about 13%, no sharp cut-off; inactive = mostly below about 14%; also: read at 38.3 µM for the half of the compounds with a filed dose; 0% is about no effect
Lassa entry inh: Lassa virus entry inhibition. 300,000 tested, 1.2% active. Lassa virus pseudotype entry inhibition, cell reporter. Potency, µM (top dose mostly 37.9 µM), for inactives: top-dose activity change, negative = inhibition, most hits filed as inhibitors; calls by dose curve; tested in HEK293 cells; also: potency is read from the fitted curve at half-maximal effect; % is scaled to controls: 0 for no effect and ±100 for the full control effect; nearly all actives have a fitted effect of over 50% in size
Pf growth 96h: P. falciparum growth inhibition at 96 hour, primary screen for plastid delayed-death inhibitors; Potency, µM (doses to about 28.7 µM), without a hit: top-dose activity change, negative = inhibition, hits mostly inhibitors; P. falciparum luciferase reporter growth, 96 h; 320,000 tested, 6.9% active; also: potency is read from the fitted curve at half-maximal effect; % is scaled to controls: 0 for no effect and ±100 for the full control effect
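Luminescence readout: decreased luciferase signal marks inhibited growth of reporter-expressing P. falciparum in infected red cells (2% hematocrit, 0.05% parasitemia final), exposed to compound two generations (96 h, 37 C, 5% CO2).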
Pf growth 48h: inhibits P. falciparum growth in the first generation, 48 h | P. falciparum luciferase growth in erythrocytes, 48 h | Potency, µM (doses to about 28.7 µM), for the others: top-dose activity change, negative = inhibition, usual class: inhibitors | 310,000 tested, 5.9% active | AID 504832; also: potency is read from the fitted curve at half-maximal effect; % is scaled to controls: 0 for no effect and ±100 for the full control effect
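A one-generation exposure of luciferase-tagged malaria parasites in RPMI 1640/Albumax erythrocyte culture, 37 C and 5% CO2. Inhibition is inferred from decreased luminescence after adding detection reagent.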
* marks the source's active call; other numbers are inactive results; i = inactive; ? = inconclusive; / = no result given; [ ] = remark or other dose. Unless noted, calls follow the shape of the dose curve; as a rule, active = well fitted inhibition curve with a large enough effect; inconclusive = small, poorly fitted or top-dose-only effect, or another doubt; inactive = no such curve, though single readings can be large or run the other way.

SMILES	Shiga toxin inh	Marburg entry inh	CHX counter	Lassa entry inh	Pf growth 96h	Pf growth 48h
Cc1cccc(C)c1OCc1cc(C(=O)N2CCC(c3ccncc3)CC2)no1	57.9*	?	36.5*	14.1%[46.1 µM]	-18.8%	-1.2%
CCOC(=O)c1c(S(=O)(=O)NCC(=O)Nc2ccccc2)c(C)n(C)c1C	10.8	/	-3.8	/	52.0%	5.0%
COCCNC(=O)c1c(N)n(CCC(C)C)c2nc3ccccc3nc12	-6.6	?	-1.8	-0.9%	?	/
Cc1ccccc1C(=O)NCCSc1ccccc1	93.4	7.3%	32.1*	?	250.5%	/
CCC(CCC(=O)Nc1cccc([N+](=O)[O-])c1)C(=O)O (stereo not given)	-14.4	3.4%[46.1 µM]	-2.0	5.0%[46.1 µM]	24.5%	4.8%
COC(=O)CC1SC(=O)NC1=Nc1cccc(C)c1 (stereo not given)	-13.1	?	-2.7	8.1%	?	/
Cc1ccnc(NC(=O)CNC(=O)COc2ccccc2)c1	/	16.0%	/	?	230.3%	125.5%
Cc1cc(C(N)=O)c2ccccc2n1	-17.1	4.5%	-1.4	2.6%	?	10.0%
CC1CC(CCN)(c2ccccc2)C(C)CN1C (stereo not given)	-5.1	3.98µM*	-2.6	5.7%	-15.0%	?
Cc1c(N=C/C=C2/N(C)c3ccccc3C2(C)C)c(=O)n(-c2ccccc2)n1C	-3.6	?	-2.3	?	-12.6%	-26.7%
CCOC(=O)c1cnn(-c2ccccc2)c1NC(=O)c1ccccc1C	1.0	0.3%	9.1	5.8%	-28.4%	-10.6%
CS(=O)(=O)N1CCC(C(=O)Nc2cccc(Cl)c2)CC1	16.1	?	11.7	24.8%	?	41.9%
COC(=O)C(NC(=O)c1ccc(F)cc1)(Nc1ncc(S(=O)(=O)c2ccc([N+](=O)[O-])cc2)s1)C(F)(F)F (stereo not given)	-14.9	?	1.0	?	13.1µM*	?
CCc1ccc(NC(=O)CSc2ccccn2)cc1	64.1	?	40.3*	25.6%	-27.5%	59.2%
COCCCN1Cc2cccc(C(=O)O)c2C1=O	16.9	/	3.3	/	8.28µM*	/
CCOCCCN1CN(S(=O)(=O)c2ccc(Cl)cc2)c2nc3ccccc3nc21	7.8	-18.3%	-1.7	-1.7%	?	-10.6%
Cc1cc(Cl)ccc1OCC(=O)NCC(c1cccs1)N1CCOCC1 (stereo not given)	/	?	/	?	?	13.1µM*
COCCn1c(SCC#N)nnc1-c1ccc([N+](=O)[O-])cc1	-1.7	12.6%[46.1 µM]	11.5	-6.8%[46.1 µM]	?	-7.1%
Cc1cc(C)cc(NC(=S)N2CCN(S(=O)(=O)c3ccccc3)CC2)c1	-13.6	?	6.1	?	3.7µM*	?
Cn1c(SCc2ccc(F)cc2)nnc1-c1cccs1	62.3	12.3%	46.3*	5.9%	4.1%	51.5%
Cn1c(=O)n(CCOc2ccc([N+](=O)[O-])cc2)c2ccccc21	67.5*	7.1%[14.2 µM]	26.2*	2.2%	0.0%	11.0%
Cc1ccc(C(=O)c2cn(Cc3ccccc3)c3c(F)cc(F)cc3c2=O)cc1	/	1.1%[46.1 µM]	/	27.9%[46.1 µM]	/	/
O=C(Nc1ccc(O)c(-c2nc3ccccc3s2)c1)C1=COCCO1	1.0	?	-1.5	11.6%	56.8%	34.4%
O=C(NC(=S)N1CCN(Cc2ccc3c(c2)OCO3)CC1)c1ccc(Cl)cc1	10.5	?	14.9*	0.9%	-99.2%	-24.3%
C[C@@H](CNC1CCCCC1)OC(=O)c1ccccc1	/	/	/	/	2.56µM*	2.03µM*
SMILES	Shiga toxin inh	Marburg entry inh	CHX counter	Lassa entry inh	Pf growth 96h	Pf growth 48h
COc1ccc(C(=O)NCCSc2ccccn2)cc1	52.8*	?	32.2*	14.1µM*	?	-19.1%
COc1cccc(CNC(=O)c2cc(COc3c(F)cccc3F)on2)c1	32.8*	19.1%[46.1 µM]	28.5*	-6.6%[46.1 µM]	-16.5%	6.5%
CCCCn1c(N)c(N(CCOC)C(=O)CSc2nc3ccc(C)cc3[nH]2)c(=O)[nH]c1=O	-2.9	10.9%[46.1 µM]	-3.4	-2.0%	9.28µM*	?
Cc1ccc2c(c1)C1CN(C)CCC1N2C(=O)c1ccc(Br)o1 (stereo not given)	-1.8	10.5%	7.4	9.2%	9.1%	/
COC(=O)c1ccc2[nH]c(CO)c(-c3ccccc3)c2c1	3.2	/	6.4	/	-74.6%	?
CCOc1ccc(C[C@H]2CC(=O)NC2=O)cc1	/	0.4%	/	/	/	/
CCCn1cnc2c(sc3nc4c(cc32)CSC(C)(C)C4)c1=O	36.9*	?	24.9*	-23.6%	66.7%	79.8%
O=C(NCCCN1CCOCC1)c1cn(-c2ccccc2)nc1-c1ccc(Br)cc1	/	?	/	-2.0%	/	/
COc1ccc(CNC(=O)c2cc(-c3ccc(Cl)cc3)n[nH]2)cc1	/	/	/	-14.6%[46.1 µM]	/	/
COc1cccc(Nc2nc(N)nc(-c3oc4ccccc4c3C)n2)c1	79.1*	-24.2%	41.5*	-25.9%	-24.8%	?
CC(=O)c1cccc(NC(=O)CSc2ccc(-c3ccco3)nn2)c1	15.2	-27.0%	3.4	-2.8%	-22.9%	-10.2%
O=C(COc1ccc(F)c(Cl)c1)c1ccc[nH]1	39.8	26.3%	36.2*	21.1%	?	19.7%
O=C(CSc1n[nH]c(-c2ccccc2O)n1)N1CCCc2ccccc21	-5.6	?	-4.4	4.9%	/	24.2%
O=[N+]([O-])c1ccccc1-c1ccc(C(=S)N2CCCC2)o1	97.3*	?	44.0*	6.1%[46.1 µM]	-186.6%	i
Cc1c(C)[n+](=O)c(-c2ccc(F)cc2)c(C)n1[O-]	1.4	29.4%	-7.1	1.6%	21.1%	5.9%
COc1ccc2ncc(S(=O)(=O)c3ccccc3)c(N3CCC4(CC3)OCCO4)c2c1	2.6	?	-0.3	-26.3%	?	8.28µM*
CCCN1/C(=C2/SC(=S)N(CC)C2=O)C=Cc2ccccc21	4.7	-5.4%	-4.9	-1.4%	?	/
O=C(Cn1cc(Cl)c([N+](=O)[O-])n1)NCCC1=CCCCC1	17.1	18.5%[46.1 µM]	15.5*	-11.3%[46.1 µM]	?	9.4%
CC(=O)c1c(O)c2ccccc2n(Cc2ccccc2)c1=O	21.1	/	-0.8	/	13.1µM*	?
CSCCC(NC(=O)c1ccc(Cl)cc1)C(=O)OCC(C)=O (stereo not given)	-5.9	-3.8%[46.1 µM]	-1.5	2.0%	26.1%	34.9%
CCCCn1c(=O)c(C(=O)Nc2ccccc2)c(O)c2ccccc21	-21.6	11.7%[46.1 µM]	-1.5	15.4%	12.7%	?
Cc1cc(C)n(-c2nc(N(c3ccccc3)c3ccccc3)nc(-n3nc(C)cc3C)n2)n1	23.1	?	-1.0	?	?	2.62µM*
CCOCCCNC(=O)C(c1ccc(OC)cc1)N(Cc1ccc2c(c1)OCO2)C(=O)c1ccc(NC(C)=O)cc1 (stereo not given)	/	-0.6%[46.1 µM]	/	?	/	/
